Results reported in PubChem BioAssay (Tox21).
Results filed as inconclusive are left out. A call without a number means that no potency is given here. Activity calls are given as the source filed them. Unless noted, calls come from the whole dose curve; as a rule, active = well fitted curve in the direction sought with a large enough effect in the repeat runs; inconclusive = weak or mixed curves; inactive = no such curve, though single readings can be large; an effect the other way counts as inactive or inconclusive.

Experiments:
[1] = biological target: Peroxisome proliferator-activated receptor gamma (Homo sapiens) (UniProt P37231); assay: qHTS assay to identify small molecule agonists of the peroxisome proliferator-activated receptor gamma (PPARg) signaling pathway (AID 743094; active = well fitted activation curve with a large enough effect in the signal ratio in the repeat runs, not every such curve was filed as active; the % refers to the signal ratio)
Chain of Peroxisome proliferator-activated receptor gamma (Homo sapiens) (P37231 whole entry, looked up): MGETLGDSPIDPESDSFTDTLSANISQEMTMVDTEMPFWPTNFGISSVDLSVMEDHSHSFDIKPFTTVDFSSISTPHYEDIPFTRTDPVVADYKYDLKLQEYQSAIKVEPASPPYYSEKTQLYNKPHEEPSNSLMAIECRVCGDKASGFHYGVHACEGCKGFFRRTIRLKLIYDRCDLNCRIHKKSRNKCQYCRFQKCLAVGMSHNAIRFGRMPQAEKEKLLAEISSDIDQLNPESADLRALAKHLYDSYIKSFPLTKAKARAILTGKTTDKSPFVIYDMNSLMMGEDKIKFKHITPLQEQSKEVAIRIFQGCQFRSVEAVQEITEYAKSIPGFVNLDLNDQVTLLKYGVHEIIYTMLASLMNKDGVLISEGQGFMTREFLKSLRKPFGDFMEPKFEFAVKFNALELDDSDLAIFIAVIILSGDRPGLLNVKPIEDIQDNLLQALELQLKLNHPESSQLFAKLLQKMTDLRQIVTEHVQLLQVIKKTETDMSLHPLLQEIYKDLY
Summary of the method: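 Compounds dissolved in DMSO were added to PPARg UAS-bla HEK293H cells for 17 h at 37C, and reporter expression was quantified by fluorescence intensity after 1 h with LiveBLAzer B/G FRET substrate.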

[2] = biological target: Peroxisome proliferator-activated receptor gamma (Homo sapiens) (UniProt P37231); assay: qHTS assay to identify small molecule antagonists of the peroxisome proliferator-activated receptor gamma (PPARg) signaling pathway (AID 743191; calls by dose curve; note: series mostly up to about 63 µM; nearly all actives have a fitted effect of over 30% in size)
Summary of the method: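 GeneBLAzer PPARg UAS-bla HEK293H cells, 5 h post-plating, exposed to compounds 17 h at 37C. LiveBLAzer B/G FRET substrate added for 1 h at room temperature; beta-lactamase reporter read by fluorescence intensity.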

[3] = qHTS assay to identify small molecule antagonists of the peroxisome proliferator-activated receptor gamma (PPARg) signaling pathway - cell viability counter screen (AID 743194); settings: Potency: co-treated with 50 nM rosiglitazone; note: nearly all actives have a fitted effect of over 55% in size
Summary of the method: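 Cytotoxicity counter screen in PPARg-bla HEK293H cells, same wells as reporter assay. Compounds plus 50 nM rosiglitazone (final) for 17 h at 37 C, then viability read by CellTiter-Glo luminescence.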

[4] = qHTS assay for small molecule agonists of the antioxidant response element (ARE) signaling pathway (AID 743202; active = well fitted activation curve with a large enough effect in the signal ratio in the repeat runs, not every such curve was filed as active; the % refers to the signal ratio; note: potency is the fitted concentration of half-maximal effect)
Summary of the method: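 ARE-bla HepG2 cells (beta-lactamase reporter under the antioxidant response element), plated 5 hours, then exposed to compounds 16 hours at 37 C. LiveBLAzer B/G FRET substrate added for 2 hours at room temperature; fluorescence intensity read.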

[5] = qHTS assay for small molecule agonists of the antioxidant response element (ARE) signaling pathway - cell viability counter screen (AID 743203; calls by dose curve; note: nearly all actives have a fitted effect of over 55% in size)
Summary of the method: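 Following 16 hrs of compound treatment at 37C, HepG2 cells with an ARE-controlled beta-lactamase gene were lysed with CellTiter-Glo. Luminescence was read after 30 min at room temperature.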

[6] = qHTS assay for small molecule activators of the heat shock response signaling pathway - cell viability counter screen (AID 743209); note: nearly all actives have a fitted effect of over 50% in size
Summary of the method: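 Readout: CellTiter-Glo luminescence, 30 min at room temperature. System: HSE-bla HeLa cells, 1500/well, plated overnight. Treatment: compounds in DMSO, 5 h at 37 C.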

[7] = qHTS assay for small molecule activators of the heat shock response signaling pathway (AID 743210; active = well fitted activation curve with a large enough effect in the signal ratio in the repeat runs, with a control signal flat, not every such curve was filed as active; the % refers to the signal ratio; note: series mostly up to about 63 µM)
Summary of the method: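 HSE-bla HeLa cells (beta-lactamase reporter under heat shock response elements), plated overnight, then exposed to compounds 5 h at 37 C; LiveBLAzer B/G FRET substrate added, 2.5 h at room temperature, fluorescence intensity read.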

[8] = qHTS assay to identify small molecule agonists of the peroxisome proliferator-activated receptor delta (PPARd) signaling pathway - cell viability counter screen (AID 743211); note: nearly all actives have a fitted effect of over 55% in size
Summary of the method: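 In the same wells used for beta-lactamase reporter measurement, cytotoxicity is scored by CellTiter-Glo. HEK293H PPARd-bla cells receive compound for 17 h at 37C following a 5 h settling period.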

[9] = qHTS assay to identify small molecule antagonists of the peroxisome proliferator-activated receptor delta (PPARd) signaling pathway - cell viability counter screen (AID 743213); note: nearly all actives have a fitted effect of over 50% in size
Summary of the method: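 Viability counter-screen, qHTS format: PPARd-bla HEK293H, L165041 300 nM final, 17 h compound exposure at 37 C, CellTiter-Glo luminescence after 30 min RT.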

[10] = biological target: Peroxisome proliferator-activated receptor delta (Homo sapiens) (UniProt Q03181); assay: qHTS assay to identify small molecule antagonists of the peroxisome proliferator-activated receptor delta (PPARd) signaling pathway (AID 743215; active = well fitted inhibition curve with a large enough effect in the signal ratio in the repeat runs, not every such curve was filed as active; the % refers to the signal ratio;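 note: cells stimulated with agonist L165041 at 300 nM final during compound exposure; series mostly up to about 62 µM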)
Chain of Peroxisome proliferator-activated receptor delta (Homo sapiens) (Q03181 whole entry, looked up): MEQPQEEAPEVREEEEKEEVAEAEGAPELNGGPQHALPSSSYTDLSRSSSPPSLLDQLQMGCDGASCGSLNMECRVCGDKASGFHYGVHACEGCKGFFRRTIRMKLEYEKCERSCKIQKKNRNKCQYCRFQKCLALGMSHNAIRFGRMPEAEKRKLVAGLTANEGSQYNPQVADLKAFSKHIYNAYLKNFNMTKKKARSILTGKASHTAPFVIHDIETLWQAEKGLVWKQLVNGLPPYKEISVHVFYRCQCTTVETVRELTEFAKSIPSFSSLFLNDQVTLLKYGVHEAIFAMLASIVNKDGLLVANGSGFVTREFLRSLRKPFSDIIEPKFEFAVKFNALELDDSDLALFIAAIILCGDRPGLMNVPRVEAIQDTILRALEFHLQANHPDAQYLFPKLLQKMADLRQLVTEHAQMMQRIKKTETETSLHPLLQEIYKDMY
Summary of the method: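 HEK293H UAS-bla, PPARd; agonist L165041 300 nM final with cpd in DMSO; 37 C 17 h; FRET substrate, RT 2 h; fluorescence intensity.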

[11] = biological target: Bile acid receptor (Homo sapiens) (UniProt Q96RI1); assay: qHTS assay to identify small molecule antagonists of the farnesoid-X-receptor (FXR) signaling pathway (AID 743217; active = well fitted inhibition curve with a large enough effect in the signal ratio in the repeat runs, not every such curve was filed as active; the % refers to the signal ratio)
Chain of Bile acid receptor (Homo sapiens) (Q96RI1 whole entry, looked up): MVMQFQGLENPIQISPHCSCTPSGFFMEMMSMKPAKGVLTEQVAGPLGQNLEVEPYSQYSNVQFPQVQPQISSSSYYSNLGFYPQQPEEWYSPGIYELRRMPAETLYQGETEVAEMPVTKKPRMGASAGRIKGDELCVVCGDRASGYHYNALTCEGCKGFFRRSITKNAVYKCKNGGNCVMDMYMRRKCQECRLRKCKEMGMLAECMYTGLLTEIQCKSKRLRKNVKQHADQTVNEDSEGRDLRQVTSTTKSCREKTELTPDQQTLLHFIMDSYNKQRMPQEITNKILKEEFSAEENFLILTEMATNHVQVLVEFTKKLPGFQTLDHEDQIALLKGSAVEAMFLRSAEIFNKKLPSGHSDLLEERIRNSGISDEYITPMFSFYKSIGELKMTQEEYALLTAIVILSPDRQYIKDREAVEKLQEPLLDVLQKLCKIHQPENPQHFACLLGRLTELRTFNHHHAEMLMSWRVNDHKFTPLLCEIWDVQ
Summary of the method: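 GeneBLAzer FXR-UAS-bla HEK 293T, CDCA-stimulated (50 uM final). Compound treatment 16 h, 37 °C. Detection: beta-lactamase cleavage of B/G FRET substrate, fluorescence.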

[12] = qHTS assay to identify small molecule agonists of the farnesoid-X-receptor (FXR) signaling pathway - cell viability counter screen (AID 743218); note: nearly all actives have a fitted effect of over 45% in size
Summary of the method: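 Parallel cytotoxicity test: compound-treated (16 h, 37 C) HEK 293T FXR-bla reporter cells were lysed with CellTiter-Glo and luminescence recorded.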

[13] = biological target: Bile acid receptor (Homo sapiens) (UniProt Q96RI1); assay: qHTS assay to identify small molecule agonists of the farnesoid-X-receptor (FXR) signaling pathway (AID 743220; active = well fitted activation curve with a large enough effect in the signal ratio in the repeat runs, not every such curve was filed as active; the % refers to the signal ratio)
Summary of the method: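 Beta-lactamase reporter under UAS control in GeneBLAzer FXR HEK 293T cells (5000/well) measured with LiveBLAzer FRET substrate after 2 h at room temperature. Compound exposure lasted 16 h at 37C.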

[14] = qHTS assay to identify small molecule antagonists of the farnesoid-X-receptor (FXR) signaling pathway - cell viability counter screen (AID 743221; active = well fitted cell-killing curve with a large enough effect in the repeat runs, not every such curve was filed as active; note: nearly all actives have a fitted effect of over 50% in size)
Summary of the method: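 Here viability was scored by luminescence after CellTiter-Glo addition to wells already read for beta-lactamase. Prior treatment: compound plus CDCA (50 uM final), 16 h, 37 C, HEK 293T FXR-bla cells.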

[15] = biological target: Vitamin D3 receptor (Homo sapiens) (UniProt P11473); assay: qHTS assay to identify small molecule agonists of the vitamin D receptor (VDR) signaling pathway (AID 743222; calls by dose curve)
Chain of Vitamin D3 receptor (Homo sapiens) (P11473 whole entry, looked up): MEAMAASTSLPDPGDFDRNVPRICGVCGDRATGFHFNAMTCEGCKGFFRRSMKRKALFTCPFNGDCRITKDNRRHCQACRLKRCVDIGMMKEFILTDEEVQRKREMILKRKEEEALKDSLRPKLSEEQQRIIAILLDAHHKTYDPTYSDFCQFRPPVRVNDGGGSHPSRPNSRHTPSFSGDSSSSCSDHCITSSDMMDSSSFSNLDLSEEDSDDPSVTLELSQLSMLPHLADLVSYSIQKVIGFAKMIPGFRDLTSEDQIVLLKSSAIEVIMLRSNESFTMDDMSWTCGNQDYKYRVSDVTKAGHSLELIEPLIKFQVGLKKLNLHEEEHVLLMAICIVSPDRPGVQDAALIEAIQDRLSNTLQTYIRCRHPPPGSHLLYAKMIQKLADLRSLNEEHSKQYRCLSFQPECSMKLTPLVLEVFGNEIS
Summary of the method: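 In VDR-bla cells, compound-induced beta-lactamase expression is quantified by FRET substrate fluorescence. Treatment lasts 16 h at 37C; substrate develops 2 h at room temperature.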

[16] = qHTS assay to identify small molecule agonists of the vitamin D receptor (VDR) signaling pathway - cell viability counter screen (AID 743224); note: series mostly up to about 63 µM; nearly all actives have a fitted effect of over 50% in size
Summary of the method: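 Plated VDR-bla cells (4 h, 37C) received compound, incubated 16 h, then LiveBLAzer substrate 2 h RT; CellTiter-Glo added afterwards, luminescence read at 30 min.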

[17] = qHTS assay to identify small molecule that activate the aryl hydrocarbon receptor (AhR) signaling pathway - cell viability counter screen (AID 743086);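 note: HepG2 liver cells carrying the AhR DRE luciferase reporter; series mostly up to about 70 µM; nearly all actives have a fitted effect of over 45% in size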
Summary of the method: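 HepG2-AhR-luc (HG2L7.5c1) cells, 4000/well, treated 24 h at 37 C with compound; viability measured as CellTiter-Fluor fluorescence after 30 min in the same wells as the luciferase read.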

[18] = biological target: Vitamin D3 receptor (Homo sapiens) (UniProt P11473); assay: qHTS assay to identify small molecule antagonists of the vitamin D receptor (VDR) signaling pathway (AID 743223; active = well fitted inhibition curve with a large enough effect in the signal ratio in the repeat runs, not every such curve was filed as active; the % refers to the signal ratio)
Summary of the method: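 Inhibition of agonist-driven VDR signalling is scored in VDR-bla cells: 3 nM final 1alpha,25-dihydroxyvitamin D3 plus compound, 16 h at 37C, then beta-lactamase detection by FRET substrate fluorescence after 2 h.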

[19] = biological target: Peroxisome proliferator-activated receptor delta (Homo sapiens) (UniProt Q03181); assay: qHTS assay to identify small molecule agonists of the peroxisome proliferator-activated receptor delta (PPARd) signaling pathway (AID 743212; calls by dose curve)
Summary of the method: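 GeneBLAzer UAS-bla HEK293H cells carrying a PPARδ construct were exposed to compounds at 37 °C. Beta-lactamase activity was read by FRET fluorescence after 2 h at room temperature with LiveBLAzer B/G substrate.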

Row | SMILES | outcome [1] | Potency [2] | Potency [3] | Potency [4] | Potency [5] | Potency [6] | Potency [7] | Potency [8] | Potency [9] | Potency [10] | outcome [11] | Potency [12] | outcome [13] | Potency [14] | outcome [15] | Potency [16] | Potency [17] | outcome [18] | outcome [19]
1 | CCOC(=O)c1ncn2c1CN(C)C(=O)c1c(I)cccc1-2 | inactive | inactive | inactive | inactive | inactive | inactive | inactive | inactive | inactive | inactive | inactive | inactive | inactive | inactive | inactive | inactive |  |  | 
2 | CC(C)(C)C(=O)C(Cl)Cl |  |  |  |  | inactive | inactive | inactive | inactive | inactive | inactive |  | inactive |  | inactive | inactive | inactive | inactive | inactive | 
3 | C[C@H](CN1CCOCC1)C(C(=O)N1CCCC1)(c1ccccc1)c1ccccc1 | inactive |  | inactive | inactive | inactive | inactive | inactive | inactive | inactive | inactive |  | inactive | inactive | inactive | inactive | inactive |  |  | inactive
4 | Cc1cccc2sc3nncn3c12 | inactive |  | inactive | 1.37 µM (active) | inactive | inactive | inactive | inactive | inactive | inactive | inactive | inactive | inactive | inactive |  | inactive |  |  | inactive
5 | Cl/C=C/CCl | inactive | inactive | inactive | inactive | inactive | inactive | inactive | inactive | inactive | inactive |  | inactive |  | inactive | inactive | inactive |  | inactive | inactive
6 | [O-][Br+2]([O-])O | inactive |  | inactive |  | inactive | inactive | inactive | inactive | inactive | inactive |  | inactive |  | inactive | inactive | inactive |  | inactive | 
7 | Oc1ccc2c3c1O[C@H]1[C@@H](O)C=C[C@H]4[C@@H](C2)NCC[C@@]341 |  |  | inactive |  | inactive | inactive |  |  | inactive |  | inactive | inactive | inactive | inactive | inactive | inactive |  | inactive | 
8 | CC[C@H](N)c1ccccc1 | inactive | inactive | inactive | inactive | inactive | inactive | inactive |  | inactive |  |  | inactive |  | inactive | inactive | inactive |  | inactive | 
9 | CC(C)NCC(O)c1ccc([N+](=O)[O-])cc1 (stereo not drawn) | inactive | inactive | inactive | inactive | inactive | inactive | inactive |  | inactive | inactive | inactive | inactive | inactive | inactive | inactive |  |  | inactive | inactive
10 | CC(Cc1ccccc1)NCCn1cnc2c1c(=O)n(C)c(=O)n2C (stereo not drawn) | inactive | inactive | inactive | inactive | inactive | inactive | inactive | inactive | inactive |  |  | inactive |  | inactive | inactive | inactive |  | inactive | inactive
11 | CC(C)(N)Cc1ccccc1Cl |  |  |  |  |  | inactive | inactive | inactive | inactive | inactive | inactive | inactive | inactive | inactive |  | inactive |  | inactive | inactive
12 | O=c1[nH]c2ccccc2n1C1CCNCC1 |  | inactive | inactive | inactive | inactive | inactive | inactive | inactive | inactive | inactive |  | inactive |  | inactive | inactive | inactive |  | inactive | inactive
13 | COc1cccc([C@@]2(O)CCCC[C@@H]2CN(C)C)c1 | inactive | inactive |  | inactive | inactive | inactive | inactive | inactive | inactive |  |  | inactive |  | inactive |  | inactive |  |  | inactive
14 | CC(C)(C1CCC(O)CC1)C1CCC(O)CC1 (stereo not drawn) | inactive |  | inactive | inactive | inactive | inactive | inactive | inactive |  |  |  | inactive |  | inactive | inactive | inactive |  | inactive | 
